# Targets with a hit are over-represented here; the source holds about 7,900 in all. About 0.6% of all pairs of compound and target were hits. A number with no mark means an inactive call.
# What was measured:
# Assay in all cases: log2 fold change, soluble protein after heating vs DMSO (PISA); higher = thermal stabilisation; K562 cells, 10 uM, 30 min; active = over 0.2 and 3.5 SD of the protein, either way, in both replicates (recomputed)
# [1] = compound: NC(=O)Nc1cc(-c2cccc(F)c2)sc1C(=O)N[C@H]1CCCNC1
# Outline: (§1)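 For each measurement, 10 μM compound was applied for 30 min to K562 cells at 2×10^6 cells/mL. Aliquots were heated for 3 min across 48°C-58°C, pooled, and extracted in PBS with 0.5% NP-40 at 4°C; the supernatant after 21,000xg for 90 min was soluble protein. This was quantified by TMTpro 16plex LC-MS/MS with channel sums equalised, and thermal stability was reported relative to control samples from duplicates, on a log2 fold-change scale.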
# [2] = compound: NC(=O)c1cnc(N[C@@H]2CCCC[C@@H]2N)nc1Nc1cccc(-n2nccn2)c1
# Outline: as §1
# [3] = compound: NC1(c2ccc(-c3nc4ccn5c(=O)[nH]nc5c4cc3-c3ccccc3)cc2)CCC1
# Outline: as §1
# [4] = compound: NCC(=O)Nc1ccc(-n2nc(C(F)(F)F)cc2-c2ccc3c(ccc4ccccc43)c2)cc1
# Outline: as §1
# entinostat = compound: Nc1ccccc1NC(=O)c1ccc(CNC(=O)OCc2cccnc2)cc1 [entinostat]
# Outline: as §1
# vorinostat = compound: O=C(CCCCCCC(=O)Nc1ccccc1)NO [vorinostat]
# Outline: as §1
# citarinostat = compound: O=C(CCCCCCNC(=O)c1cnc(N(c2ccccc2)c2ccccc2Cl)nc1)NO [citarinostat]
# Outline: as §1
# silmitasertib = compound: O=C(O)c1ccc2c(c1)nc(Nc1cccc(Cl)c1)c1ccncc12 [silmitasertib]
# Outline: as §1
# [5] = compound: O=C1NC(=O)C(c2cnc3ccccn23)=C1c1cn2c3c(cc(F)cc13)CN(C(=O)N1CCCCC1)CC2
# Outline: as §1
# [6] = compound: c1cc(OCCN2CCCCC2)cc(-c2n[nH]c3ccc(-c4nnc[nH]4)cc23)c1
# Outline: as §1
# UniProt P62318, sequence (P62318 whole entry, looked up): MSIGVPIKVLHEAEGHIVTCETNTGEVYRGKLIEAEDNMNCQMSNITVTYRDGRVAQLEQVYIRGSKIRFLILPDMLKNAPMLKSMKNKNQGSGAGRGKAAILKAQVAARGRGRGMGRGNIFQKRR
# UniProt Q15208, sequence (Q15208 whole entry, looked up): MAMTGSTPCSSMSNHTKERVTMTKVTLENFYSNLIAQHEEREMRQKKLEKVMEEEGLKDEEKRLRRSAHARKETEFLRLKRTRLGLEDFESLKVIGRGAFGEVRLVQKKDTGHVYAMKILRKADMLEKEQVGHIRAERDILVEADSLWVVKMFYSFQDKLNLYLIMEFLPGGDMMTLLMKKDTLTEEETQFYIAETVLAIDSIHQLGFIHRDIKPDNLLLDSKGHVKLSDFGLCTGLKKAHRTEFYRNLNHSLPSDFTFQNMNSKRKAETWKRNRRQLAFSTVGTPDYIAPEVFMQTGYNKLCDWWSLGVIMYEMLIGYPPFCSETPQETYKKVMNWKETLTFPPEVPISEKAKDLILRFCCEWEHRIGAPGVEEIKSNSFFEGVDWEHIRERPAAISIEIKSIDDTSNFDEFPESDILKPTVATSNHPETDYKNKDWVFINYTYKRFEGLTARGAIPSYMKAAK
# UniProt P35270, sequence (P35270 whole entry, looked up): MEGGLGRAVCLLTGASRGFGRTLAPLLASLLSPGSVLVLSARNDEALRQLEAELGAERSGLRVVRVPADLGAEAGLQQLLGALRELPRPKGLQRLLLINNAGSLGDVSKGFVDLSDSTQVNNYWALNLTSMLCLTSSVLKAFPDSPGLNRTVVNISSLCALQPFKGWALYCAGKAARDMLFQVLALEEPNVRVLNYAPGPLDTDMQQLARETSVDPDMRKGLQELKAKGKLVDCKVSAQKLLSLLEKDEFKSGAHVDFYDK
# UniProt Q96CQ1, sequence (Q96CQ1 whole entry, looked up): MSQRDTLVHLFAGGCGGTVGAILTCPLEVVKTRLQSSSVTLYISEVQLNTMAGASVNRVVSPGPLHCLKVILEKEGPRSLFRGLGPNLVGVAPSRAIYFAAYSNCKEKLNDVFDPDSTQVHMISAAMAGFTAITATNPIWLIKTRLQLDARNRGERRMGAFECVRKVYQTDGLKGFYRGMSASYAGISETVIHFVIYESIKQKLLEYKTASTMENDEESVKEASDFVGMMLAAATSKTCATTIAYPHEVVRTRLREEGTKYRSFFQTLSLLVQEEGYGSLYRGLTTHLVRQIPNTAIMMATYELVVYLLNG
# UniProt Q9Y4R8, sequence (Q9Y4R8 whole entry, looked up): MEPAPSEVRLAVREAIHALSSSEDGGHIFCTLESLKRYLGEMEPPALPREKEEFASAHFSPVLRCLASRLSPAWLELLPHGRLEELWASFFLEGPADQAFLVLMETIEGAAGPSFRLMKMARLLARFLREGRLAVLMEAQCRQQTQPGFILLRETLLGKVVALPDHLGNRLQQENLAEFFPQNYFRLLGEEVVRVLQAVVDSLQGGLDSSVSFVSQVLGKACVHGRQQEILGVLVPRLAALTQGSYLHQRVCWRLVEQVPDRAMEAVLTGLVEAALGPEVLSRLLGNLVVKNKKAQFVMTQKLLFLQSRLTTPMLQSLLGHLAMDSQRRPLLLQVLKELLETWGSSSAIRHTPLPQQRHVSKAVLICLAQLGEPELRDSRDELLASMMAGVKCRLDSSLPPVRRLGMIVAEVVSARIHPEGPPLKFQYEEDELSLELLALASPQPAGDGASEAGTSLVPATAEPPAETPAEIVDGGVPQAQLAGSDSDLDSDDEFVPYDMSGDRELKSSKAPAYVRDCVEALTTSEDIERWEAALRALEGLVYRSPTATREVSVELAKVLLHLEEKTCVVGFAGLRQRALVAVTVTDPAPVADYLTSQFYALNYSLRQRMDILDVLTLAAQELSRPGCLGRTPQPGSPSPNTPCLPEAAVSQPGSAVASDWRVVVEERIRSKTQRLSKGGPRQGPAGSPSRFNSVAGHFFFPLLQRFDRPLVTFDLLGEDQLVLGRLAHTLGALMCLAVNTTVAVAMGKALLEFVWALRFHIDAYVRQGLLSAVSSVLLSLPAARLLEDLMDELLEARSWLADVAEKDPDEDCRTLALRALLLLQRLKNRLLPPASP
# UniProt Q9H4I9, sequence (Q9H4I9 whole entry, looked up): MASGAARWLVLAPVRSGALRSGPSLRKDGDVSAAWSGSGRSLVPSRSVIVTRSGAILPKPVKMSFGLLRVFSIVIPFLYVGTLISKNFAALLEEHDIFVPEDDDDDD
# UniProt Q13428, sequence (Q13428 whole entry, looked up): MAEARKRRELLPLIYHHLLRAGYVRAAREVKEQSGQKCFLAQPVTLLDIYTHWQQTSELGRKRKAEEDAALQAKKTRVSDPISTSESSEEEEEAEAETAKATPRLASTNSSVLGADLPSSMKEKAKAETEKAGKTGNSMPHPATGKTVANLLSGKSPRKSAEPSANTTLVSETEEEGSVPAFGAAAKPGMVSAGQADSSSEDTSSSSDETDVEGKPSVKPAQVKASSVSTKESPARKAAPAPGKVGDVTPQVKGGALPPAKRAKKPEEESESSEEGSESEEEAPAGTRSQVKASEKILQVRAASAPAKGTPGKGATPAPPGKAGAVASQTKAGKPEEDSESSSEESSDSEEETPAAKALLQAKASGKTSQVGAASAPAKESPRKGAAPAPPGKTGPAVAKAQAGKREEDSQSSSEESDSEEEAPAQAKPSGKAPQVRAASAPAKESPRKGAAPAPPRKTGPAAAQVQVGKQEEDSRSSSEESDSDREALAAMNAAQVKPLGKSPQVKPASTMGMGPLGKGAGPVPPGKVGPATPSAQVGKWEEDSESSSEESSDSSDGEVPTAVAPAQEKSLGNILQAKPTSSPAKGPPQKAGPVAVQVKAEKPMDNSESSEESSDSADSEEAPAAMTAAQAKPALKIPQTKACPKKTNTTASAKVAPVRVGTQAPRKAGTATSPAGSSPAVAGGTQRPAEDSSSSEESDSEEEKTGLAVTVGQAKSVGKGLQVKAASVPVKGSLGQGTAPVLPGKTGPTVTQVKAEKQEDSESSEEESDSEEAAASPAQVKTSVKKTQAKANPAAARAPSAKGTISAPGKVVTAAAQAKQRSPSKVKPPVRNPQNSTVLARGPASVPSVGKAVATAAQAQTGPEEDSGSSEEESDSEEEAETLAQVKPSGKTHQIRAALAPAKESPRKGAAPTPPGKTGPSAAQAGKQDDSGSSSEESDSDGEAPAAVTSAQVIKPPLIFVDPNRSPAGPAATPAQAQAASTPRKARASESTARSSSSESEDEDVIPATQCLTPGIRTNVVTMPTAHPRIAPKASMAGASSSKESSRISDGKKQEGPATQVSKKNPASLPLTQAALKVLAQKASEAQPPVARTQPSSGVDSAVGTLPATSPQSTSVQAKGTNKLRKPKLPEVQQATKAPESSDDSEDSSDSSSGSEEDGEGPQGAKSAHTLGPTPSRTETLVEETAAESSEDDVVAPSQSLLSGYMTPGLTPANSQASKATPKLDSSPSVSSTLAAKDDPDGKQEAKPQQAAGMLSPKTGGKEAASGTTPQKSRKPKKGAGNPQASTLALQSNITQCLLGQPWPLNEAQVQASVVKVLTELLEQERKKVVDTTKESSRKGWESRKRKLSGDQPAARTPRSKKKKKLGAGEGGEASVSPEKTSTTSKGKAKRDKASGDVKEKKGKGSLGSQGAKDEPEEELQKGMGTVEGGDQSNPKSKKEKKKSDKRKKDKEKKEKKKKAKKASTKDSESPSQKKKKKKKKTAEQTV
# UniProt Q92536, sequence (Q92536 whole entry, looked up): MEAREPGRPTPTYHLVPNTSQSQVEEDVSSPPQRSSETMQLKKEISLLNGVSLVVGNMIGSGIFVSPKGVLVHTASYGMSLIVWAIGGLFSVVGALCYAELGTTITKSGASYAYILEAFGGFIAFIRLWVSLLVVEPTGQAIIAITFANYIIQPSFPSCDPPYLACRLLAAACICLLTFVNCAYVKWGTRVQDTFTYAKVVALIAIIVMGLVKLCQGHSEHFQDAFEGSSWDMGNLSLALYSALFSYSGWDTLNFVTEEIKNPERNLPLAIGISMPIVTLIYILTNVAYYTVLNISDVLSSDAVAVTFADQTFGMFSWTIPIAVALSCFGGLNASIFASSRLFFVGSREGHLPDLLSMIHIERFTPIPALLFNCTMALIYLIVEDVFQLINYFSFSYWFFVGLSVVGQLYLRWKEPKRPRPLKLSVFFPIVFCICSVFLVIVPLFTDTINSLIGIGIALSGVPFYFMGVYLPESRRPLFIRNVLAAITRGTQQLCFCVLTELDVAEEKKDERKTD
# UniProt Q13501, sequence (Q13501 whole entry, looked up): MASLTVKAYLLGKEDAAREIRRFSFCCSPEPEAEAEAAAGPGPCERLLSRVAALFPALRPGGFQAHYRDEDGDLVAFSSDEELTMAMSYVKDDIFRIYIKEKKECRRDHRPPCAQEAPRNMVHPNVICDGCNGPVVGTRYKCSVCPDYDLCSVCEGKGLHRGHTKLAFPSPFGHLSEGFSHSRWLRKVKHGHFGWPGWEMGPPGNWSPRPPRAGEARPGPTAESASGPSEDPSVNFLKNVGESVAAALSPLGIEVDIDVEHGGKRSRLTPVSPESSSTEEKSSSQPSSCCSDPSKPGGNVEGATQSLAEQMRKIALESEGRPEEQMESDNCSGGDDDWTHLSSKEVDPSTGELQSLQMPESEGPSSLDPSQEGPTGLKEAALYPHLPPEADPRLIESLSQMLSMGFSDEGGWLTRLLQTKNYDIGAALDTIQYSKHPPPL
# UniProt P84103, sequence (P84103 whole entry, looked up): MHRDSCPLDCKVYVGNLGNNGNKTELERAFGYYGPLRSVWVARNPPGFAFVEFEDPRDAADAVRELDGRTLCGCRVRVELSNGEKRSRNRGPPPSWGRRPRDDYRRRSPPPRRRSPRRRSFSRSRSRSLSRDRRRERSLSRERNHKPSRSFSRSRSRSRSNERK
# UniProt P62072, sequence (P62072 whole entry, looked up): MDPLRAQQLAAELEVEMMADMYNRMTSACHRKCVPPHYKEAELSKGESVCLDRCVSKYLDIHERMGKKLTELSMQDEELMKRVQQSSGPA
Target,log2 fold change [1],log2 fold change [2],log2 fold change [3],log2 fold change [4],log2 fold change (entinostat),log2 fold change (vorinostat),log2 fold change (citarinostat),log2 fold change (silmitasertib),log2 fold change [5],log2 fold change [6]
SLC25A36 (UniProt Q96CQ1),0.131,0.035,0.015,-0.123,0.036,0.003,0.063,0.106,0.027,0.028
SMAD9 (UniProt O15198),-0.114,0.001,-0.069,0.05,-0.076,0.006,-0.017,-0.055,-0.111,-0.029
TCOF1 isoform 4 (UniProt Q13428),0.131,-0.065,-0.014,-0.013,-0.015,-0.026,-0.002,0.002,0.045,-0.112
SPART (UniProt Q8N0X7),-0.032,-0.105,-0.053,0.006,0.043,-0.032,0.015,0.081,-0.024,0.04
STAT5A (UniProt P42229),-0.115,-0.112,-0.112,-0.115,0.112,0.061,0.194,0.037,-0.029,0.061
SNX3 (UniProt O60493),-0.014,-0.241,-0.19,-0.001,0.025,0.105,0.048,0.132,-0.037,-0.116
TJP1 (UniProt Q07157),-0.043,-0.067,0.033,-0.071,0.044,0.049,0.041,-0.158,-0.056,-0.092
SNX9 (UniProt Q9Y5X1),-0.013,-0.022,-0.102,-0.055,0.037,0.058,0.024,0.033,-0.065,-0.067
STARD9 (UniProt Q9P2P6),-0.179,-0.029,0.058,0.073,0.007,0,-0.026,0.025,-0.048,0.028
ST3GAL2 (UniProt Q16842),-0.066,0.101,-0.04,0.008,-0.028,-0.013,0.008,-0.003,-0.016,-0.05
SLIRP (UniProt Q9GZT3),-0.121,-0.106,-0.041,-0.062,0.127,-0.055,0.023,-0.016,-0.129,-0.129
SRSF3 (UniProt P84103),-0.05,0.148,0.396,0.064,-0.126,-0.026,-0.105,-0.033,0.194,-0.141
SPTBN1 (UniProt Q01082),-0.051,-0.04,-0.041,-0.016,0.011,0.026,-0.009,0.127,0.009,-0.007
SNRPD3 (UniProt P62318),0.034,-0.01,0.025,0.013,-0.059,-0.067,-0.019,0.092,0.271 (active),-0.055
TARBP1 (UniProt Q13395),-0.033,0.048,-0.027,0.014,-0.044,0.003,0.079,0.034,0.053,0
SLC44A2 isoform 2 (UniProt Q8IWA5),-0.086,0.168,0.128,0.05,-0.06,-0.006,0.091,-0.071,-0.075,-0.289
SNX6 (UniProt Q9UNH7),-0.027,-0.376 (active),-0.403 (active),0.007,0.075,0.15,0.064,-0.142,-0.003,-0.087
STK38 (UniProt Q15208),-0.072,-0.077,-0.11,-0.062,0.129,0.016,0.097,0.061,0.004,-0.086
TELO2 (UniProt Q9Y4R8),-0.039,-0.1,-0.207,0.037,0.039,0.137,0.009,0.067,0.117,-0.075
SLC7A6 (UniProt Q92536),-0.07,0.089,0.06,-0.017,-0.029,-0.003,0.026,0.007,-0.135,-0.049
SMDT1 (UniProt Q9H4I9),-0.062,0.032,-0.061,-0.039,0.01,-0.038,0.002,0.041,-0.011,-0.001
SUPT16H (UniProt Q9Y5B9),-0.017,-0.111,-0.183,-0.158,0.207,0.178,0.198,0.109,-0.227,0.025
SRPRB (UniProt Q9Y5M8),0.048,0.028,-0.056,-0.038,0.045,0.029,0.029,-0.007,-0.014,0.045
SUN1 isoform 9 (UniProt O94901),-0.035,-0.073,-0.028,0.102,0.18,0.06,-0.115,-0.009,-0.226,0.075
TIMM44 (UniProt O43615),-0.085,-0.141,-0.372 (active),-0.023,0.084,0.04,0.066,-0.041,-0.027,-0.048
SQSTM1 (UniProt Q13501),-0.036,-0.12,-0.068,-0.079,0.051,0.007,0.081,0.056,0.019,-0.094
STARD3NL (UniProt O95772),0.018,-0.104,-0.413 (active),-0.031,0.093,0.037,0.004,0.044,-0.013,0.035
TIMM10 (UniProt P62072),-0.004,0.042,-0.027,-0.077,0.058,-0.048,-0.012,0.009,-0.04,-0.043
SPR (UniProt P35270),0.006,0.13,0.491 (active),-0.002,-0.049,-0.154,-0.041,0.004,0.176,0.066
STAM2 (UniProt O75886),-0.111,-0.136,-0.133,-0.101,0.012,0.04,0.026,0.049,-0.041,0.064
